# Source: PubChem BioAssay AID602281 (The Scripps Research Institute Molecular Screening Center, 2012)
# The campaign covered roughly 360,000 compounds. About 2,900 (0.81%) were called active. This is one part of a sample in which actives are shown more often than they occur.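 Rule for the calls: active = inhibition above the mean inhibition across every tested compound plus 3 SD (cut at about 22% in these data); inactive = the rest.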
# Target: Perilipin-5 (Homo sapiens) + 1-acylglycerol-3-phosphate O-acyltransferase ABHD5 (Homo sapiens) (UniProt Q00G26+Q8WTS1)
# Test: blockers of ABHD5 binding to perilipin-5 – cell lysate, split luciferase complementation, luminescence, primary screen (AID 602281);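 note: 0% = DMSO only wells and the 100% control is not disclosed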
# Conditions: Split G. princeps luciferase complementation, 4 h, at 4 µM, hits give high values
# Chain of Perilipin-5 (Homo sapiens) + 1-acylglycerol-3-phosphate O-acyltransferase ABHD5 (Homo sapiens) (Q00G26 whole entry, looked up): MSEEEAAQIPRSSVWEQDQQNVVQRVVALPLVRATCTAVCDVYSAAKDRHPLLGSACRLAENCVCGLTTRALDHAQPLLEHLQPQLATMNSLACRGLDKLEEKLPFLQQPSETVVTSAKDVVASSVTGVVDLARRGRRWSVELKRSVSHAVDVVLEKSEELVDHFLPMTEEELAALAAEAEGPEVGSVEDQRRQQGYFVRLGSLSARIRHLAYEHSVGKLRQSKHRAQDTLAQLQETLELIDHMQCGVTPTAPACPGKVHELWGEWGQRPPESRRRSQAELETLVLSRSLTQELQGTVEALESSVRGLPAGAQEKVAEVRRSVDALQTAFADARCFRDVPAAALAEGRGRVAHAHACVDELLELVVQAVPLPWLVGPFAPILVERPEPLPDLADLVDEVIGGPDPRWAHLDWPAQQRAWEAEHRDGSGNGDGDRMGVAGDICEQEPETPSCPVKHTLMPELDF
# Chain of Perilipin-5 (Homo sapiens) + 1-acylglycerol-3-phosphate O-acyltransferase ABHD5 (Homo sapiens) (Q8WTS1 whole entry, looked up): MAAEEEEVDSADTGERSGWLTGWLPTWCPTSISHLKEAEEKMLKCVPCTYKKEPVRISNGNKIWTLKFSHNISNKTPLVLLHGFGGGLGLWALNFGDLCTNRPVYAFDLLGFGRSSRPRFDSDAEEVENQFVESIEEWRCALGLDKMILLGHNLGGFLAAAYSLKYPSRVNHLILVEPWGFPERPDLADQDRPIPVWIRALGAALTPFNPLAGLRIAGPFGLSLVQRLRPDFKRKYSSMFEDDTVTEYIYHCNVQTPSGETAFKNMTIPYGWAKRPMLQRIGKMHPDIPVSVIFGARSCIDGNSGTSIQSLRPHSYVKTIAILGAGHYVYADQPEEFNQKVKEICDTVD
row,Compound,inhibition
1,CCOC(=O)/C(=C\c1ccc([N+](=O)[O-])cc1)C(=O)c1cc(C(C)=O)c(Nc2ccccc2)s1,-2.52% (inactive)
2,CC1(Oc2ccccc2-c2ccno2)CCN(Cc2ccc(-c3ccccc3)o2)C1 (configuration not stated),24.9% (active)
3,CC(=O)Nc1ccc(C=CC(=O)c2ccc([N+](=O)[O-])cc2)cc1,27.1% (active)
4,Cc1noc(C)c1NC(=O)Nc1ccc2c(c1)C(=O)N([C@H](C)CO)C[C@H](C)[C@@H](CN(C)S(=O)(=O)c1cn(C)cn1)O2,3.26% (inactive)
5,Brc1ccc(-c2nn[nH]n2)cc1,-0.33% (inactive)
6,CCC(CC)C(C(=O)NC1CCCC1)N1CCN(c2cc(C)nc3ccccc23)CC1 (configuration not stated),1.05% (inactive)
7,CCCCN1C(N)=NC[C@@H]1Cc1ccccc1,4.61% (inactive)
8,CC(C)CN1CCC1(C)C(=O)Nc1ccc(OC(F)F)cc1 (configuration not stated),-1.42% (inactive)
9,O=C(NNC(=S)Nc1ccccc1)c1cccc(S(=O)(=O)N2CCOCC2)c1,-0.88% (inactive)
10,FC(F)(F)C1CCCN(c2nsc3ccccc23)C1 (configuration not stated),28.5% (active)
11,COC(=O)[C@@]1(Cc2ccc(OC)cc2)[C@H]2c3cc(C(=O)N4CCCC4)n(Cc4ccc(OC(F)(F)F)cc4)c3C[C@H]2CN1C(=O)c1ccccc1,18.3% (inactive)
12,COC(=O)COc1cccc2c(=O)n(CC(=O)NCc3ccccc3)ccc12,-4.9% (inactive)
13,CCc1ccccc1S(=O)(=O)Cc1ccc(C(=O)NCCc2ccccc2)o1,0.54% (inactive)
14,Cc1noc(C)c1COc1ccccc1C(=O)N(C)CC(=O)Nc1cccc(F)c1,8.24% (inactive)
15,CCOc1cc(C(=O)O)ccc1OCCOc1ccccc1,-0.9% (inactive)
16,CC[C@]12c3[nH]c4cc(CCC(=O)N(C)C)ccc4c3CCN1C(=O)[C@@H](CC(=O)NCCCN(C)C)C[C@@H]2C(=O)N1CCN(C(=O)c2ccco2)CC1,-4.19% (inactive)
17,COC(=O)/C=C\C(=O)Nc1cccc([N+](=O)[O-])c1,41% (active)
18,CC(=O)N(c1ccc2oc(=O)sc2c1)S(=O)(=O)c1ccc(C)cc1,36.7% (active)
19,CC(=O)Oc1ccc(N(C(C)=O)S(=O)(=O)c2ccc3ccccc3c2)cc1Br,6.52% (inactive)
20,O=NN(CCCl)C(=O)NCCc1cccc[n+]1[O-],1.74% (inactive)
21,O=C(/C=C/c1ccc(OCc2c(F)cccc2Cl)cc1)N1CCOCC1,-6.95% (inactive)
22,Nn1c(SCC(=O)NC2CCCc3ccccc32)nnc1C1CC1 (configuration not stated),10.4% (inactive)

row,Compound,inhibition
1,COC(=O)Cc1ccc(N(Cc2ccccc2F)S(=O)(=O)c2ccc(Br)cc2)cc1,0.04% (inactive)
2,CCCCCCN1CCN(C2CN(Cc3cn(CCCCCC)nn3)S(=O)(=O)C2)CC1 (configuration not stated),-2.61% (inactive)
3,COc1ccc(CNC(=O)/C(C#N)=C/c2cccc(OC)c2OC)cc1,36% (active)
4,CC(C)[C@H](NC(=O)c1ccc(F)cc1)C(=O)OCC(=O)NC(=O)c1cccn1C,-4.59% (inactive)
5,Cc1ccc(C(=O)NCC(=O)OCC(=O)Nc2cccc(S(=O)(=O)N3CCCC3)c2)cc1C,-2.63% (inactive)
6,COc1ccc(CN(C)Cc2nc3cc(OC)c(OC)cc3c(=O)[nH]2)c(OC)c1,3.55% (inactive)
7,FC(F)(F)c1cc(-c2ccco2)nc(NCc2ccc(Cl)cc2)n1,-5.83% (inactive)
8,O=c1[nH]c(/C=C\c2cccc(C(F)(F)F)c2)nc(O)c1[N+](=O)[O-],42.7% (active)
9,COc1ccc(C2SCCN2S(=O)(=O)c2ccccc2)cc1OC (configuration not stated),-4.96% (inactive)
10,Oc1c(CN2CCOCC2)ccc(CN2CCOCC2)c1O,-0.13% (inactive)
11,Nc1cc(N2CCCCCC2)c2nonc2c1[N+](=O)[O-],3.02% (inactive)
12,COc1ccc(C(C[N+](=O)[O-])n2nc(C)cc2C)cc1 (configuration not stated),54.3% (active)
13,O=C(NCCS(=O)(=O)NCc1ccc(Cl)cc1)c1ccccc1,-6.46% (inactive)
14,CC(=O)N[C@H]1[C@H]([C@H](O)[C@H](O)CO)OC(C(=O)O)=C[C@@H]1O,1.93% (inactive)
15,COC(=O)COc1ccc2c(c1C)O/C(=C\c1ccco1)C2=O,14.5% (inactive)
16,Cn1c(=O)[nH]c2c(c(C(=O)O)nn2C)c1=O,18.8% (inactive)
17,CCCC(C(=O)OCCN(CC)CC)(c1ccccc1)c1ccccc1,6.21% (inactive)
18,COC(=O)c1ccccc1Oc1c(F)c(F)nc(N2CCOCC2)c1F,-7.97% (inactive)
19,COC1=NC2=NCCN2C(OC)=N1,7.21% (inactive)
20,COc1ccc(C2NC(=S)NC3=C2CCc2ccccc23)cc1OC (configuration not stated),-20.7% (inactive)
21,O=C(CSc1nc(C2CC2)nc2ccccc12)Nc1cccc(O)c1,-2.61% (inactive)
22,Cc1[nH]c(=O)c(C(=O)/C=C/c2ccccc2)c2c1CCCC2,32.6% (active)

row,Compound,inhibition
1,OC(c1ccccc1)(c1ccccc1)C1CCN(CCCOc2ccccc2)CC1,4.12% (inactive)
2,COc1ccc2c(c1)c(=Cc1ccc(N(C)C)cc1)c1cc(-c3ccccc3)[n+](C)n12,30.2% (active)
3,OC1CSc2nc3ccccc3n2C1 (configuration not stated),1.22% (inactive)
4,O=C(COC(=O)c1ncc(Cl)c(Cl)c1Cl)NCc1cccs1,0.28% (inactive)
5,CCCCN(CC)CCCNC(=O)c1ccc(CSc2nc3ccncc3[nH]2)cc1,-1.26% (inactive)
6,COC(=O)CCCC1=CC2=C(c3ccccc3)C(=O)C(C)(OC(=O)C3CCCC3)C(=O)C2=CN1c1ccc(OC)cc1 (configuration not stated),3.52% (inactive)
7,C#CCOCCOCCOCCNc1nc(N2CCN(C(=O)C([C@@H](C)O)n3cc([C@@H](N)CCCCN)nn3)CC2)nc(N2CCN(C(=O)[C@H](CCCCN)n3cc(CN)nn3)CC2)n1 (some centres not stated),8.85% (inactive)
8,Cc1cccc(-c2ncc(CN3CCC(CO)(CCCc4ccccc4)CC3)cn2)c1,12.2% (inactive)
9,O=C(C(Cc1ccccc1)n1cccc1)N1CCN(C2CCCCC2)CC1 (configuration not stated),5.03% (inactive)
10,COc1ccc(C(=O)/C=C/Nc2ccccn2)cc1,0.9% (inactive)
11,O=C1c2cccnc2C(Nc2ccc(S(=O)(=O)N3CCCCCC3)cc2)N1Cc1ccccc1 (configuration not stated),-3.06% (inactive)
12,Cc1ccc(NC(=O)CCC(=O)c2ccc(Br)cc2)cc1,4.03% (inactive)
13,Cc1nc2sc(C(c3ccco3)N3CCOCC3)c(O)n2n1 (configuration not stated),26.3% (active)
14,O=C(Nc1ccc(S(=O)(=O)N2CCOCC2)cc1)C1CCN(S(=O)(=O)c2ccc(Cl)cc2)CC1,-0.02% (inactive)
15,N#CCOc1ccc(C2=NO[C@@H]3[C@@H]4C[C@@H]([C@H]5C(=O)N(c6ccc7c(c6)OCO7)C(=O)[C@@H]45)[C@H]23)cc1,-3.78% (inactive)
16,Cc1ccc(NC(=O)c2cc(-c3ccc(C)o3)nc3ccccc23)nc1,29% (active)
17,Cc1cc(C)cc(OCC(=O)NCc2cc(C)nc3ccccc23)c1,0.84% (inactive)
18,Cc1ccnc(NC(=O)CCC(=O)N(CC(=O)NCc2ccccc2)Cc2ccco2)c1,1.15% (inactive)
19,O=C(Nc1ccccc1C(F)(F)F)N1CCCC1c1cccnc1 (configuration not stated),11.2% (inactive)
20,O=S(=O)(/C=C/c1ccccc1)N1CCNCC1,-10.8% (inactive)
21,O=C(N/N=C/C=C/c1ccco1)c1cccs1,36.5% (active)
22,COc1ccccc1NC(=O)CC(NCCN(C)C)C(=O)O (configuration not stated),0.5% (inactive)

row,Compound,inhibition
1,O=C(CS(=O)(=O)Cc1ccccc1)Nc1cccnc1,-3.38% (inactive)
2,O=S(=O)(Nc1nccs1)c1ccc2c(c1)OCCO2,-5.22% (inactive)
3,CCc1ccc(NC(=O)CSc2nnc(-c3cnccn3)n2Cc2ccco2)cc1,23.2% (active)
4,CSc1nc(-c2ccccc2)nc(C(Cl)Cl)n1,-6.27% (inactive)
5,O=C(CSc1nnc(-c2cccnc2)n1Cc1ccco1)c1ccc(Cl)cc1,22.5% (active)
6,O=[N+]([O-])c1c(NCCO)cc(Sc2nc3ccccc3s2)c2nonc12,42.8% (active)
7,Cc1cccc(C=CC(=O)c2ccc(Cl)cc2)c1,34.8% (active)
8,Cc1ccc(C(c2sc3nc(C)nn3c2O)N2CCN(c3ccccc3)CC2)cc1 (configuration not stated),2.33% (inactive)
9,Cc1cc(C)n(CC(C)NCc2c(C(=O)N3CCOCC3)nc3c(C)cccn23)n1 (configuration not stated),1.11% (inactive)
10,COc1ccc(C(CNC(=O)COc2ccc([N+](=O)[O-])cc2)N2CCCCC2)cc1 (configuration not stated),-7.05% (inactive)
11,CCN(CC(=O)Nc1c(F)cccc1F)C(=O)c1ccc(S(=O)(=O)N2CCCCC2)cc1,0.66% (inactive)
12,O=C(O)c1cnn2c(C(F)(F)F)cc(-c3ccccc3)nc12,6.31% (inactive)
13,NC(=O)C1CCN(C(=O)CC2C(=O)NCCN2Cc2cccc(Oc3ccccc3)c2)CC1 (configuration not stated),4.81% (inactive)
14,CC1(Oc2cccc(F)c2)CCN(Cc2ccccc2OC(F)F)C1 (configuration not stated),-9.44% (inactive)
15,O=[N+]([O-])c1ccc(S(=O)(=O)Nc2cccc(-c3ccc(N4CCCC4)nn3)c2)cc1,-6.73% (inactive)
16,O=C(C1CCCO1)N1CCN(C(=O)C23CC4CC(CC(C4)C2)C3)CC1 (configuration not stated),0.93% (inactive)
17,O=C(/C=C/c1ccccc1)c1ccoc1,23% (active)
18,CCOc1cc(S(=O)(=O)NCc2ccc3c(c2)OCO3)ccc1F,-2.91% (inactive)
19,CCn1cc(C(=O)N2CC(C)CC(C)C2)c(=O)c2cc(S(=O)(=O)N3CCCC3)ccc21 (configuration not stated),-1.5% (inactive)
20,Cc1ccc(S(=O)(=O)Cn2nnnc2CN2CCN(Cc3ccc4c(c3)OCO4)CC2)cc1,-0.76% (inactive)
21,COc1ccccc1C(=O)C(O)c1ccccc1OC (configuration not stated),4.01% (inactive)
